The supplement of paper PMC11732987, “Enantioselective OTUD7B fragment discovery through chemoproteomics screening and high-throughput optimisation” (Communications Chemistry, 2025)

Experiments:
Assay in all cases: log2 ratio of Biotin-Ahx-Ub-VS probe labelling (fragment/DMSO); higher = less target engagement (more negative = stronger competition), active = hit call of the paper (q ≤ 0.05, log2 ratio ≤ -1)
Conditions in all cases: compound concentration: 200 uM; treatment time: 3 h
USP42 = biological target: T1, USP42 (UniProt Q9H9J4)
T1 sequence (whole entry): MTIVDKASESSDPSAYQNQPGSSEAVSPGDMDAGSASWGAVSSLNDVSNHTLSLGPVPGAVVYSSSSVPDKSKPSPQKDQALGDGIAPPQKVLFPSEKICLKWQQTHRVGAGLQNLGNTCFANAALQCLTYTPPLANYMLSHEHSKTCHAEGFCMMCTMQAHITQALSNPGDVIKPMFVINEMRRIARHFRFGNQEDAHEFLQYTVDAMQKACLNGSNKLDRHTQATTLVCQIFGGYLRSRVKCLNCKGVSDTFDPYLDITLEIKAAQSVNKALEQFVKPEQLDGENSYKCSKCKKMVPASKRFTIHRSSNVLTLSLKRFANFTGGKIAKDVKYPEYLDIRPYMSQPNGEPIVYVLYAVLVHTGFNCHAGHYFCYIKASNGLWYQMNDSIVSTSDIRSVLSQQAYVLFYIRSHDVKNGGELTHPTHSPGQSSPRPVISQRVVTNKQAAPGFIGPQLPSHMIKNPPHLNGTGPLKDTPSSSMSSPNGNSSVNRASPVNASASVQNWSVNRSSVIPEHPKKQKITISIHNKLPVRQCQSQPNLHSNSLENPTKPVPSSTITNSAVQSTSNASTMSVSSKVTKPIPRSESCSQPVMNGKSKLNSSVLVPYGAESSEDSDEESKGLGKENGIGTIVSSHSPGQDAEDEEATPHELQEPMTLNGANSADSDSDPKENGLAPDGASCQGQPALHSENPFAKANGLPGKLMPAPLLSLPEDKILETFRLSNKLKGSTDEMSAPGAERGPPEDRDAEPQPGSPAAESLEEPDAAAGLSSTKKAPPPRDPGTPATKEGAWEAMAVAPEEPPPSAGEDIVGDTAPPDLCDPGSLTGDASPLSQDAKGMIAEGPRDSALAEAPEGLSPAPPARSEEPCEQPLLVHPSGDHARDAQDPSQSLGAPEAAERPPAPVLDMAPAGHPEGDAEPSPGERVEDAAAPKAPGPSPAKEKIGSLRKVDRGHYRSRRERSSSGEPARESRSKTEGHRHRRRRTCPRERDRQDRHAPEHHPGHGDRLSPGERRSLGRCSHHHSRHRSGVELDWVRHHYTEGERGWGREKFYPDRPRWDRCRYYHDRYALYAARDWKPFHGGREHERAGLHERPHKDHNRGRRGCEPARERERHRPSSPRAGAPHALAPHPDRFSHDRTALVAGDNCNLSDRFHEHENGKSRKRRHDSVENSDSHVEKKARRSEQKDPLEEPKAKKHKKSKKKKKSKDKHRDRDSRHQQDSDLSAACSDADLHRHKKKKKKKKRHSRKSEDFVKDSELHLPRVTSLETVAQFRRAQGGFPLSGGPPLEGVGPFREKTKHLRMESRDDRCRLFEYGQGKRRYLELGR
Method in brief: (§1)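 Fragment (200 µM) or vehicle was incubated for 3 h with triplicate HEK293T lysate samples of 495 µg, which were then treated with Biotin-Ahx-Ub-VS at 0.5 µM final for 1 h. Labelled DUBs were enriched on NeutrAvidin, digested with LysC and trypsin, and analysed by diaPASEF LC-MS/MS. Values are average log2 fragment/vehicle ratios from an unpaired t-test on global-median-normalised Spectronaut label-free quantities, using proteins with ≥2 unique peptides.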

USP46 = USP46 (UniProt P62068)
Sequence of USP46 (P62068 whole entry): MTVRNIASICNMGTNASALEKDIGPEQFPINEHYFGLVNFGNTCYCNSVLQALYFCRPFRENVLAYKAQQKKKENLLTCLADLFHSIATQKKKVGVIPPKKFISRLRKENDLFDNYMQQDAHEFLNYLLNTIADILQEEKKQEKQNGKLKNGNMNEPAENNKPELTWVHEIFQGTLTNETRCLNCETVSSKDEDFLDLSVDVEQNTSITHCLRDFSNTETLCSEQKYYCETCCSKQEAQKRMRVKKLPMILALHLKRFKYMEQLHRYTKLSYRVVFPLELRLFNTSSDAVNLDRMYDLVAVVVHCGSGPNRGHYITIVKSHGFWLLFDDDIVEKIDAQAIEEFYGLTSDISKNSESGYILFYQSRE
Method in brief: as §1

USP47 = biological target: T2, USP47 (UniProt Q96K76)
T2 sequence (whole entry): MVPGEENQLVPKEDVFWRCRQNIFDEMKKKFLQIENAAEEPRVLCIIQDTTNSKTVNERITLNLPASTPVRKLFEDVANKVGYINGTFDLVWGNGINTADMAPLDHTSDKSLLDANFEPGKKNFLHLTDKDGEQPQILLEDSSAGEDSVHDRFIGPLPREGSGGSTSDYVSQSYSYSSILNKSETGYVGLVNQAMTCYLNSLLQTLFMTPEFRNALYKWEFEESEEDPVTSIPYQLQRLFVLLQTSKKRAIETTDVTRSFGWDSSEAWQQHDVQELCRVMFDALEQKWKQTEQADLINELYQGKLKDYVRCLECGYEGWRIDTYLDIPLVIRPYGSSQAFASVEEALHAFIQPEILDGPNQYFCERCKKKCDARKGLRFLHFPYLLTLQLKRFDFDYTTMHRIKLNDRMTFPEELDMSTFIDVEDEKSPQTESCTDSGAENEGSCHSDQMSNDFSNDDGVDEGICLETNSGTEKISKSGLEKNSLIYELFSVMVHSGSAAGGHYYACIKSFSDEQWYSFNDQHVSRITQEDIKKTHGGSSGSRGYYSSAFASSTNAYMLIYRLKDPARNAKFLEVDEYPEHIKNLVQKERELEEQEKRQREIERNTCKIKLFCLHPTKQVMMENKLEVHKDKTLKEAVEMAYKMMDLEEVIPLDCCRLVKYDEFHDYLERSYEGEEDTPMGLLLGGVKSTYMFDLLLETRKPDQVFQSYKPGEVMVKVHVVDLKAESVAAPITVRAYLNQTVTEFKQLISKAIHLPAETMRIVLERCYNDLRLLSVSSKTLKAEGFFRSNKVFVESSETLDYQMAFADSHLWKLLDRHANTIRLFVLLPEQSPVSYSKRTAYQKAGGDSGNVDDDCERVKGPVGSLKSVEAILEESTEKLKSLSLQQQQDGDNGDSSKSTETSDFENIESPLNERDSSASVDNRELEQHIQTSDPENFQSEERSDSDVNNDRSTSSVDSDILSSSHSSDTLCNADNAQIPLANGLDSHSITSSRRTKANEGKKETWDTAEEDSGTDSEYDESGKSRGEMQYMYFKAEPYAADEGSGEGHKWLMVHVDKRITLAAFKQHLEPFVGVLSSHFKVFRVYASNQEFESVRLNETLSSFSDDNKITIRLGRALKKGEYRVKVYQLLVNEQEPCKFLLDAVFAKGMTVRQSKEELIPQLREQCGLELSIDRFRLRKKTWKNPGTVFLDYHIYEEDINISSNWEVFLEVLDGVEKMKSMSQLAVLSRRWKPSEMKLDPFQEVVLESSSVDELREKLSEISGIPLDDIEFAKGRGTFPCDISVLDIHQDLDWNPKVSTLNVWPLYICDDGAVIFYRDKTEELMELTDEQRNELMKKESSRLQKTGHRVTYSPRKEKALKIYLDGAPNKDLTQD
Method in brief: as §1

USP48 = biological target: T3, USP48 (UniProt Q86UV5)
T3 sequence (whole entry): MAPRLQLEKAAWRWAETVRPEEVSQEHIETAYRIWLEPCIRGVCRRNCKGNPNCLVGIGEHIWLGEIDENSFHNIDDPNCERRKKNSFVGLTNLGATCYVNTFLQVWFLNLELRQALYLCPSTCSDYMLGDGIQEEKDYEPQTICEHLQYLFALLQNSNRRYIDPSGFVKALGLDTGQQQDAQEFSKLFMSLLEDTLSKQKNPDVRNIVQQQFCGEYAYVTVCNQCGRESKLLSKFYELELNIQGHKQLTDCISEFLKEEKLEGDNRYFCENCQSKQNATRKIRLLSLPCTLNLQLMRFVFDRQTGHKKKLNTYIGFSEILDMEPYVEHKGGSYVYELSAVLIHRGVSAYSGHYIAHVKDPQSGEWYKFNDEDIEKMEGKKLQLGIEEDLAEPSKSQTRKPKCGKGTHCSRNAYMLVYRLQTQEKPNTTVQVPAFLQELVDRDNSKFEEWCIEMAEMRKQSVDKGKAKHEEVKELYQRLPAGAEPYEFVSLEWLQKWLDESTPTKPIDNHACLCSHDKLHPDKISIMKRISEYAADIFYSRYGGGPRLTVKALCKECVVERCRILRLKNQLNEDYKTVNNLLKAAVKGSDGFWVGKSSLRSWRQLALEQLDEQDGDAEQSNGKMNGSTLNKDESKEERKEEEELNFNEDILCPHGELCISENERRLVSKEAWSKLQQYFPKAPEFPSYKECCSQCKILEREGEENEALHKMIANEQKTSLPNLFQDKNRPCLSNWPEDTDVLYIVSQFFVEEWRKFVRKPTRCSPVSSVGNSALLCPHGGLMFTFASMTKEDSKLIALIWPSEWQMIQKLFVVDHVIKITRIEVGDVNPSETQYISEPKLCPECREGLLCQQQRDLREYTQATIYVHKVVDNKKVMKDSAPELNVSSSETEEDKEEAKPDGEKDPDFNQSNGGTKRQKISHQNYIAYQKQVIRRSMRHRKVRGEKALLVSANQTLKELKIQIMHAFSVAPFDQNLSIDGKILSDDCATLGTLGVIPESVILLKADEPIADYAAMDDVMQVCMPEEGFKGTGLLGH
Method in brief: as §1

USP5 = biological target: T4, USP5 (UniProt P45974)
T4 sequence (whole entry): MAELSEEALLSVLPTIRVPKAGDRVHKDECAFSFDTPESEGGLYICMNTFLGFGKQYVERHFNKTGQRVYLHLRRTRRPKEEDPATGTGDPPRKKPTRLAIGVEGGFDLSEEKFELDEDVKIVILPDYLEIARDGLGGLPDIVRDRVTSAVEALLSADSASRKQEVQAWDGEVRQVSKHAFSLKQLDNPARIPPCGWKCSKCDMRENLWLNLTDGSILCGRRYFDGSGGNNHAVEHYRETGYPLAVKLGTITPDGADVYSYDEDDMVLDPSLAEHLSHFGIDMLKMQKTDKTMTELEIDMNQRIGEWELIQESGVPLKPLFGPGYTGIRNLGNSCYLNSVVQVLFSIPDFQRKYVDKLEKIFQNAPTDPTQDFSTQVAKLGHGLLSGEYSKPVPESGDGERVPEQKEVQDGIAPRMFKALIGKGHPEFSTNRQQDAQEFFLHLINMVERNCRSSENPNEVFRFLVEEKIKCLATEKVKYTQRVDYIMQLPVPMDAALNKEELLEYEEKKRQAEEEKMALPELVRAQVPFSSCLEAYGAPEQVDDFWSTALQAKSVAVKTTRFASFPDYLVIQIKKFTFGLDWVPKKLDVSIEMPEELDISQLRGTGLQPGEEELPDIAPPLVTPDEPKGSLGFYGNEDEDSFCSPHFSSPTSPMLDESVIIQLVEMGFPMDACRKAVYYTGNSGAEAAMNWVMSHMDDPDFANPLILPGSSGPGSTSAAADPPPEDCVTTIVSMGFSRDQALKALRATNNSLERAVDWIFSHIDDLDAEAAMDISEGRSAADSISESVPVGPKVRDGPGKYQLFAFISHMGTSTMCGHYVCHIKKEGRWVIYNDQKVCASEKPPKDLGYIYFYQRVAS
Method in brief: as §1

USP54 = USP54 (UniProt Q70EL1)
Sequence of USP54 (Q70EL1 whole entry): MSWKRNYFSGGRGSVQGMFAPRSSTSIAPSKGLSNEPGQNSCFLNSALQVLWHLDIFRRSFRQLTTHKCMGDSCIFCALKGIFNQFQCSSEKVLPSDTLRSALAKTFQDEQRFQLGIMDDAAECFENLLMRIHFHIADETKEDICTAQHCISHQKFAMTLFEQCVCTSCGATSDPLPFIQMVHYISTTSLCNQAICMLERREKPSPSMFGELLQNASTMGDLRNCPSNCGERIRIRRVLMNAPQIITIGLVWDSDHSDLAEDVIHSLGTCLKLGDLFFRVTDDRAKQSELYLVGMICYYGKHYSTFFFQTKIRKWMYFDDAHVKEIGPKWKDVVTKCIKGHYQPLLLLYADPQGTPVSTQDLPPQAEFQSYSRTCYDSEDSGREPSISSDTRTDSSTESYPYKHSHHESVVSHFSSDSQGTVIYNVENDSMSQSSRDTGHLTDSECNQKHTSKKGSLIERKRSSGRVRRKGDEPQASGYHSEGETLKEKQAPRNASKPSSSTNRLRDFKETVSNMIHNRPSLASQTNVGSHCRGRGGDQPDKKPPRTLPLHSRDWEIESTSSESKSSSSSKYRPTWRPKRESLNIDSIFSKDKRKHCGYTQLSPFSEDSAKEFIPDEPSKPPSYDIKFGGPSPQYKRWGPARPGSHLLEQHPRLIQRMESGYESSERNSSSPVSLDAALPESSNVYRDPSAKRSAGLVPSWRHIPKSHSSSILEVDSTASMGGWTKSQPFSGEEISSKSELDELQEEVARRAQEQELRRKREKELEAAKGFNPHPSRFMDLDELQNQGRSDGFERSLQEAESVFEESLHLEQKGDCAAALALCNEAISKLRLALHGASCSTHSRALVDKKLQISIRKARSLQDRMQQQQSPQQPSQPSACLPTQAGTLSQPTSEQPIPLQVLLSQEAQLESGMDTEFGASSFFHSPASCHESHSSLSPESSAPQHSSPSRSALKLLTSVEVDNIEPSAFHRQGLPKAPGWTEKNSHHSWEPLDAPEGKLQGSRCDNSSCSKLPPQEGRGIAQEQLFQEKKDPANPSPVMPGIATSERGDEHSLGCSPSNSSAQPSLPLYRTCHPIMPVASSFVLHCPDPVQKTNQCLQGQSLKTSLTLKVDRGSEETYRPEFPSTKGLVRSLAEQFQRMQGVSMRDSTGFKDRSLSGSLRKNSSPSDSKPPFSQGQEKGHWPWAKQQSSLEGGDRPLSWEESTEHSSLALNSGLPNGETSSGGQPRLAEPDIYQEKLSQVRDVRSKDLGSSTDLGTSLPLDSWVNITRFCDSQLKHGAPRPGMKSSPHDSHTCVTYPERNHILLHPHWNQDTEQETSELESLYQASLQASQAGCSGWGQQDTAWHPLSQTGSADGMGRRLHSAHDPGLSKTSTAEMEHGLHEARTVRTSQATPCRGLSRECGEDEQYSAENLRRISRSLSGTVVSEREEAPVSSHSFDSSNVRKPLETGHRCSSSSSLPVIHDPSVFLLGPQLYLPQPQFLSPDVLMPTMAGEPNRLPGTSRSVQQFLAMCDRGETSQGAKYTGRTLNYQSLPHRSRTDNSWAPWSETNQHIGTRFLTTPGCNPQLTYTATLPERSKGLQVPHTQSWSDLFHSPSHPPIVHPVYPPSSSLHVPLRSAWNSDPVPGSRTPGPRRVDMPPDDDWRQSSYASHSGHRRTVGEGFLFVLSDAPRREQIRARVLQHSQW
Method in brief: as §1

USP7 = USP7 (UniProt Q93009)
Method in brief: as §1

USP8 = biological target: T5, USP8 (UniProt P40818)
T5 sequence (whole entry): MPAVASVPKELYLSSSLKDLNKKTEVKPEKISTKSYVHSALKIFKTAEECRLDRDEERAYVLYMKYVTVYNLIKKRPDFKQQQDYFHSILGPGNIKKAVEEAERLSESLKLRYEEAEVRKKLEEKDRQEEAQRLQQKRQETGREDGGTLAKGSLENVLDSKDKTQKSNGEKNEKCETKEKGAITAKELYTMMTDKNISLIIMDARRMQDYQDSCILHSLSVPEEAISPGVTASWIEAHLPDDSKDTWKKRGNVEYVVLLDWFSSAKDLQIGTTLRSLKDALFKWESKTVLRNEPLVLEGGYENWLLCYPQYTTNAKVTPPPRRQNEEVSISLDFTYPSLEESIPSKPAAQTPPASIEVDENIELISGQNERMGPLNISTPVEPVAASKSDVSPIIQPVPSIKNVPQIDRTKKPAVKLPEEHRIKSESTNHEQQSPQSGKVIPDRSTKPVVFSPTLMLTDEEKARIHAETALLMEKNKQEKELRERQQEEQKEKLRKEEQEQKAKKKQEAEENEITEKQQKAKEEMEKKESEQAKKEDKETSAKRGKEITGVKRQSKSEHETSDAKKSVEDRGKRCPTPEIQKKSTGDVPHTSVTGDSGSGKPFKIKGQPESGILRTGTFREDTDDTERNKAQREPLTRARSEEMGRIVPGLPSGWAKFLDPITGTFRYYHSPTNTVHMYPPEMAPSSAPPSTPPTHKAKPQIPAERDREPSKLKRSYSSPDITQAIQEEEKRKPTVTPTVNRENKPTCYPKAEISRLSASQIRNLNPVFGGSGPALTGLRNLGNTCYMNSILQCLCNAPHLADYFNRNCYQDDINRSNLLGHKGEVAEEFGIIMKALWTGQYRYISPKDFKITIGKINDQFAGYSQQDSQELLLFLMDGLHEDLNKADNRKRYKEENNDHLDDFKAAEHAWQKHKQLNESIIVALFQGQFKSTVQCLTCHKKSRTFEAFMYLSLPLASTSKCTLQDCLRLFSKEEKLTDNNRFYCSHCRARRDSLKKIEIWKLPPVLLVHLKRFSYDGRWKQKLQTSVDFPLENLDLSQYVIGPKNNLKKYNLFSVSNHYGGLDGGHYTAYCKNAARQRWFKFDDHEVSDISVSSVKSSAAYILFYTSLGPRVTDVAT
Method in brief: as §1

USP9X = USP9X (UniProt Q93008)
Sequence of USP9X (Q93008 whole entry): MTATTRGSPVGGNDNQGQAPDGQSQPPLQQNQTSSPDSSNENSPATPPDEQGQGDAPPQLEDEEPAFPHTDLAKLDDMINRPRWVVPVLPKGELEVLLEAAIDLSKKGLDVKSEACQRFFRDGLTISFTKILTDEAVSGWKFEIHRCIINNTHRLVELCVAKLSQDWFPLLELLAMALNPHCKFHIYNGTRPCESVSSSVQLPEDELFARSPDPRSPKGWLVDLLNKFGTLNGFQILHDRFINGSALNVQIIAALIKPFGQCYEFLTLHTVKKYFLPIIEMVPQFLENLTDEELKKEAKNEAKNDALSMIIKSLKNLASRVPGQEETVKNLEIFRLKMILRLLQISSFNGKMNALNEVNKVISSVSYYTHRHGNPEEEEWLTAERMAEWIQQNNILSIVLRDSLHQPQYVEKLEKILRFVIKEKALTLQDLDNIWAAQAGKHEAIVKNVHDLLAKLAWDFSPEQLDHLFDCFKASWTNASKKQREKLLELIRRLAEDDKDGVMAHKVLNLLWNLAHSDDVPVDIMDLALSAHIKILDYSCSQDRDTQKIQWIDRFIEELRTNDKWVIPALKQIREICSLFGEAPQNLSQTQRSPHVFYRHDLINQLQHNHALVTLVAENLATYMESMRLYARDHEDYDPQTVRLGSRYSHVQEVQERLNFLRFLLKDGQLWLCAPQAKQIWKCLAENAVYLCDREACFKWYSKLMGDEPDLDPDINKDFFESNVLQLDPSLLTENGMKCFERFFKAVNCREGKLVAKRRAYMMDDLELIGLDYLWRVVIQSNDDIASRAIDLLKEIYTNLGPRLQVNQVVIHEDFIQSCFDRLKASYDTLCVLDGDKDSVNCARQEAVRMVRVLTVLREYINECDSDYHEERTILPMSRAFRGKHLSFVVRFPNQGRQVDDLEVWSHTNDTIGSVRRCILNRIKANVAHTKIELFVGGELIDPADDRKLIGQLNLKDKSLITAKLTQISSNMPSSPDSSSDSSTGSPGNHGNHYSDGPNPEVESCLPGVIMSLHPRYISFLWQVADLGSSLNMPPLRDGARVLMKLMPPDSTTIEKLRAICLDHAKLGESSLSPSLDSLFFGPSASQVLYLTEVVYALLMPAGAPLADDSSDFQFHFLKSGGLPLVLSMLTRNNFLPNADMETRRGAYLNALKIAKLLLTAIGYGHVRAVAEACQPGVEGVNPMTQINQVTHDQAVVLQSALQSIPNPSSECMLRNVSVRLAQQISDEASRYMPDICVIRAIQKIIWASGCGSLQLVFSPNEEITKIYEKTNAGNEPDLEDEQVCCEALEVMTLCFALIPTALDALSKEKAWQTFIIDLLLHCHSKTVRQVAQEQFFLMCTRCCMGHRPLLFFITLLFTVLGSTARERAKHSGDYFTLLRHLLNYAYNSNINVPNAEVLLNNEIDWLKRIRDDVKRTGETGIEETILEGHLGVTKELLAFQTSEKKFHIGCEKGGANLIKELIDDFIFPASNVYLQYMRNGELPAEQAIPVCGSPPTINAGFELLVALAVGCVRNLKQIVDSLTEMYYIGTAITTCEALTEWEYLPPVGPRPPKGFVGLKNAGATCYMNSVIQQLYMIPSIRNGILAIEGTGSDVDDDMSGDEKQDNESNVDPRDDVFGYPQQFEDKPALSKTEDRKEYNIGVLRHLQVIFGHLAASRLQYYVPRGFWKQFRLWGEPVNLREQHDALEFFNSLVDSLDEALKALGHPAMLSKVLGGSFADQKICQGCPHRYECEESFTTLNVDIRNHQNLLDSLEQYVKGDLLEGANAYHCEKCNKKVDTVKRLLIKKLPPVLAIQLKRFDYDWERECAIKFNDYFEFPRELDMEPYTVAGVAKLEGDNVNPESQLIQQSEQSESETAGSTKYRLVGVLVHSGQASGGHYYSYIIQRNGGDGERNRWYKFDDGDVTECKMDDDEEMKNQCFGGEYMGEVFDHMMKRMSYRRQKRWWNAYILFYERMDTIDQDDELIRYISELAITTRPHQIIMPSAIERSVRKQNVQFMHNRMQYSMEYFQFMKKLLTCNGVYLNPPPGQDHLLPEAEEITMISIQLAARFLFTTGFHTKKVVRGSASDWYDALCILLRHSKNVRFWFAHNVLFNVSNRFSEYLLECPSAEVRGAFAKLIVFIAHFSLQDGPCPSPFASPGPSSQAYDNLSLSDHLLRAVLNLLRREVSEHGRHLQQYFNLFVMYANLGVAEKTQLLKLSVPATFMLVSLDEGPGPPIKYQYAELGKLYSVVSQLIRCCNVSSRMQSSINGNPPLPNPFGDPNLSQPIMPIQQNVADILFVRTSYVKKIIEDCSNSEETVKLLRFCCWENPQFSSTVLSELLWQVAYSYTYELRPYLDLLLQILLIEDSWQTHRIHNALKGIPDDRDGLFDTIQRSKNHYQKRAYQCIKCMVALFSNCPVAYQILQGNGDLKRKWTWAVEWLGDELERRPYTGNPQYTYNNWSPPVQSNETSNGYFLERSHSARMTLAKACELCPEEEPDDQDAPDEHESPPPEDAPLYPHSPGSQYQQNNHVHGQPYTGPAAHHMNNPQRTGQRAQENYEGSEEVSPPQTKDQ
Method in brief: as §1

UniProt O00487 = biological target: UniProt O00487
Sequence of UniProt O00487 (O00487 whole entry): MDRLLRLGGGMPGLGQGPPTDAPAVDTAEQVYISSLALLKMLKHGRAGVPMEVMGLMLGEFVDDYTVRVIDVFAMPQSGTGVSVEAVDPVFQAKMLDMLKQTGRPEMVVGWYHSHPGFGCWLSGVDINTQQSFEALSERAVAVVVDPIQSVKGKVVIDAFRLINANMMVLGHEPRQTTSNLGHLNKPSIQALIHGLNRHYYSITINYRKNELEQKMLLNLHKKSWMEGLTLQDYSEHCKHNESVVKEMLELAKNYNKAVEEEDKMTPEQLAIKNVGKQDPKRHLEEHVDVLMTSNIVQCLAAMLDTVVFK
Method in brief: as §1

Measured: log2 ratio of Biotin-Ahx-Ub-VS probe labelling

NC(=O)C1CCCN(C(=O)CCl)C1 (stereo not given)
inactive: USP42 -0.105 | USP46 0.15 | USP47 -0.831 | USP48 -0.259 | USP5 -0.0828 | USP54 0.785 | USP7 -0.0546 | USP8 -0.122 | USP9X -0.029 | UniProt O00487 -0.0923
